Only a selection was taken, and hits are over-represented in it overall.
DUSP3 inh: VHR1 phosphatase inhibitors, primary screen, biochemical, colorimetric, HTS; AID 1992, 2009; actives 0.7% (n = 50,000); inhibition, % at 20 µM; Dual specificity protein phosphatase 3 (Homo sapiens), P51452; recombinant VHR phosphatase, colorimetric substrate read-out; in the data active means inhibition above about 60%
Target sequence (P51452 whole entry, looked up): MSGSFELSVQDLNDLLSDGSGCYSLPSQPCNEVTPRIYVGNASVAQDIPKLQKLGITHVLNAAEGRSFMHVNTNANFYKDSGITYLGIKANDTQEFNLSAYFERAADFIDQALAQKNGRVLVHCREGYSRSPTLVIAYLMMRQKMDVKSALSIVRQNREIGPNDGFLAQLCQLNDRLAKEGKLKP
Numbers stand for hits; . = inactive.

SMILES | DUSP3 inh
COc1ccc(/C=N/Nc2cc(OC)ncn2)c(OC)c1 | .
CC(=O)N(c1ccc(C)cc1)c1nc(-c2ccccc2)c(-c2ccccc2)s1 | .
Cc1ccc(C)c(NC(=O)C2CCC(C)(C(=O)O)C2(C)C)c1 (stereo not given) | .
CCOC(=O)c1c(CC(C)C)csc1N1C(=O)c2cccc([N+](=O)[O-])c2C1=O | .
COc1c(Cl)cc(Cl)cc1/C=C1\SC(NC(C)=O)=NC1=O | .
Cc1ccc(COc2ccc3c(c2)oc(=O)c2ccccc23)cc1 | .
O=C1NC(=S)N(c2ccccc2)C(=O)/C1=C/c1ccco1 | 67
O=C1CSC2=NCN(c3cccc(Cl)c3)CN12 | .
Cc1ccc(C(=O)Nc2sc3c(c2C(=O)N2CCCCCC2)CCC(C)C3)cc1 (stereo not given) | .
COc1cccc(-c2cc(C(=O)Nc3nn[nH]n3)c3ccccc3n2)c1 | .
O=C(Nc1ccc([N+](=O)[O-])cc1)C1C(c2ccccc2)=C1c1ccccc1 | .
NC(=O)CSc1nc2ccc(NC(=O)c3ccccc3)cc2s1 | .
O=C(COc1ccc([N+](=O)[O-])cc1)Nc1cc(C(F)(F)F)ccc1Cl | .
Cc1ccc([N+](=O)[O-])cc1NC(=O)C1C2C3CCC(C3)C12 (stereo not given) | .
COc1cccc(N2C(=O)CC(N3CCN(C/C=C/c4ccccc4)CC3)C2=O)c1 (stereo not given) | .
CC(=O)c1cccc(NC(=O)c2ccc(-c3ccc(Cl)cc3Cl)o2)c1 | 109
CCOC(=O)C1=NNC(C(=O)c2ccccc2)C1c1ccccc1 (stereo not given) | .
O=C(O)c1ccc(-c2cc(Cl)ccc2Cl)o1 | .
Cc1ccc(C=C2C(=O)NC(=S)N(c3ccccc3F)C2=O)s1 | .
Nc1cccc(C2=Nc3cccc4cccc(c34)N2)c1 | 85
COc1ccc(Br)cc1C(=O)Nc1cccc(-c2nc3cc(C)ccc3o2)c1C | .
O=C1Nc2c(S(=O)(=O)Nc3ccc(Cl)cc3)cc(S(=O)(=O)Nc3ccc(Cl)cc3)c3cccc1c23 | .
CCc1c(O)nc(SCC(=O)c2ccccc2)[nH]c1=O | .
CCOc1cc(/C=N/O)ccc1OCc1ccc(Cl)cc1 | 116.4
COc1ccc(C2CC(=O)Nc3c2cc(Br)c2ccccc32)cc1OC (stereo not given) | 67.3
SMILES | DUSP3 inh
CC(=O)NC1=NC(=O)/C(=C\c2ccc(Br)o2)S1 | 81.3
Fc1c(F)c(C(F)(F)F)c(F)c(F)c1Oc1cccc2cccnc12 | 97.8
CCOC(=O)C1=NNC(C(=O)c2ccccc2)C1c1ccc(OC)cc1 (stereo not given) | .
Cc1cccc(COc2ccc3c(c2)oc(=O)c2ccccc23)c1 | 96
C=CCN(CP(=O)(OCC)OCC)C(=O)c1ccccc1F | .
COc1ccc(CNC(=O)C2c3ccccc3Oc3ccccc32)cc1 | .
COc1ccc(C2CC(=O)C3=C(C2)Nc2ccccc2NC3c2coc3c(Cl)cc(Cl)cc3c2=O)cc1 (stereo not given) | 105
O=C(NCC1(c2ccccc2)CCOCC1)C1COc2ccccc2O1 (stereo not given) | .
CCOc1cc(/C=C2/SC(=O)NC2=O)ccc1OCc1ccc(Cl)cc1 | .
CC(=O)NC1=NC(=O)/C(=C/c2ccc(C)cc2)S1 | .
COc1cccc(C2CC(=O)Nc3c2cc(Br)c2ccccc32)c1OC (stereo not given) | .
COC(=O)c1ccc(COc2ccc3c(-c4ccccc4)cc(=O)oc3c2C)cc1 | .
O=C(Nc1ccccc1C(F)(F)F)c1ccc(-c2cc(Cl)ccc2Cl)o1 | 112
O=C(/C=C/c1ccccc1)Nc1ccc(N2CCCCC2)cc1 | .
CC(=O)c1ccc(NC(=O)c2ccc(-c3ccc(Cl)cc3Cl)o2)cc1 | .
O=C(Cc1ccccc1[N+](=O)[O-])Nc1ccc(OCc2ccccc2)cc1 | .
COC(=O)c1ccc(COc2cc3oc(=O)c4c(c3cc2Cl)CCC4)cc1 | .
COc1cccc(OC)c1C(=O)c1ccccc1 | .
Cc1ccc(C)n1-c1cccc2cccnc12 | .
CC(C)COc1ccc(C(=O)Nc2ccc(F)cc2)cc1 | .
COc1ccc(C2CC(=O)C3=C(C2)Nc2ccccc2NC3c2cc3c(cc2Cl)OCO3)cc1 (stereo not given) | .
O=C1NC(=S)N(c2ccccc2)C(=O)/C1=C/c1ccc(Cl)cc1Cl | .
CCOC(=O)c1c(NC(=O)c2ccccc2)sc2c1CCN(Cc1ccccc1)C2 | .
CC1=C(C(=O)OCCc2ccccc2)C(c2ccccc2Cl)CC(=O)N1 (stereo not given) | .
COC(=O)c1c(N)sc2c1CCC(c1ccccc1)C2 (stereo not given) | .
SMILES | DUSP3 inh
COC(=O)c1ccc(CSc2nc3ccccc3s2)cc1 | .
C=CCN1C(=O)/C(=C\c2cccc(OCc3cccc4ccccc34)c2)SC1=S | .
C=CCNC(=O)/C(=C/c1ccc(C(C)C)cc1)NC(=O)c1ccccc1 | .
CCN(CC)C(=O)c1sc(NC(=O)c2cc(OC)cc(OC)c2)c(C(=O)OC)c1C | 95.0
CCOC(=O)C1=NNC(C(=O)OCC)(C(=O)OCC)C1c1ccccc1 (stereo not given) | 101
CCOC(=O)c1c(NC(=S)Nc2ccc(C)cc2)sc2c1CCN(Cc1ccccc1)C2 | 68.5
COC(=O)c1ccc(COc2cc3oc(=O)cc(-c4ccccc4)c3cc2Cl)cc1 | 97.9
COc1ccc(C2CC(=O)C3=C(C2)Nc2ccccc2NC3c2ccccc2Cl)cc1 (stereo not given) | .
COc1ccc(-c2cc(C(F)(F)F)n3nc(C(=O)N4CCN(C)CC4)c(Cl)c3n2)cc1 | .
O=C(Nc1ccc(NC(=O)c2ccc(-c3ccc(Cl)cc3Cl)o2)cc1)c1ccccc1 | .
CCOC(=O)c1c(N)sc2c1CCC(c1ccccc1)C2 (stereo not given) | 94.5
COc1c(C(=O)/C=C/c2ccccc2)c(O)c(OC)c2occc12 | .
CCOC(=O)c1c(NC(=S)Nc2ccccc2)sc2c1CCCCC2 | .
C=CCN1C(=O)/C(=C\C=C\c2ccco2)C(=O)NC1=S | 88
COc1ccc(S(=O)(=O)Nc2ccc3ccccc3c2)cc1OC | .
CN1CCN(c2ccc([N+](=O)[O-])c(NC(c3ccccc3)c3ccccc3)c2)CC1 | .
O=C1Nc2ccccc2/C1=N/N=C/c1ccc(-c2ccc(Cl)cc2)o1 | .
CN1CCC(=NNC(=O)c2cccc([N+](=O)[O-])c2)CC1 | .
Cc1ccc(N=Nc2cc(-c3ccccc3)sc2O)c(C)c1 | .
O=C(O)CC/C(=N\NS(=O)(=O)c1ccccc1)c1ccccc1 | .
COc1ccc(Br)cc1CN1CCN(C(C)C)CC1 | .
CCOc1ccc(-c2nc3sc4c(c3c(=O)[nH]2)CCCC4)cc1OCC | .
Cc1ccc(N2C(=O)/C(=C/c3ccc(O)c(O)c3)SC2=S)cc1C | .
C=CCOc1ccc(-c2nc3sc4c(c3c(=O)[nH]2)CCCC4)cc1OC | .
COc1cccc(-c2cc(C(=O)Nc3ncccn3)c3ccccc3n2)c1 | .
SMILES | DUSP3 inh
S=C(NCCN1CCOCC1)Nc1cccc(Cl)c1 | .
N#Cc1c(-c2cccc(Br)c2)c(C#N)c2nc3ccccc3n2c1N | .
COc1ccc2ccccc2c1/C=C1/C(=O)NC(=O)N(c2cccc(Br)c2)C1=O | 101.2
COc1cccc(N2C(=O)CC(N3CCC(C)CC3)C2=O)c1 (stereo not given) | .
c1ccc(Nc2nc3c(s2)CCc2ccccc2-3)cc1 | .
O=C1NC(=S)N(c2ccccc2F)C(=O)C1=Cc1ccco1 | 87

Screens from PubChem.
